The campaign covered roughly 63,000 compounds. About 1,100 (1.7%) were called active. What follows is part of a selection rich in actives, with near analogues and random picks from the rest. Potency and affinity values are given separately. A number with no mark means an inactive call. Cut-off read from the data, not from the text of the source: active = cytotoxicity above about 50%; inactive = the rest.
Assay: cytotoxicity in HPDE-C7 cells, cell-based, fluorescence, HTS (AID 430);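 note: cells exposed to compound for 48 hours before viability readout; 0% = vehicle and 100% = reference cytotoxic drug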
Settings: HPDE-C7 pancreatic duct cells viability, at 10 µM, hits give high values

Row | Structure (SMILES) | cytotoxicity
1 | Cc1ccc(C)c(N2CCN(C(=O)c3ccc(CS(=O)(=O)c4ccccc4C)o3)CC2)c1 | 55.6% (active)
2 | CCCS(=O)(=O)N1CCCC(C(=O)N2CCC(Cc3ccccc3)CC2)C1 (configuration not stated) | 0.4%
3 | CCCc1cc(=O)[nH]c(SC(CC)C(=O)Nc2ccccc2C#N)n1 (configuration not stated) | -23.8%
4 | COCCN(CC(=O)NCc1ccc(F)cc1)C(=O)CCC(=O)Nc1nccs1 | 3.1%
5 | c1csc(CSc2nc3ccccc3s2)c1 | -16.5%
6 | CN1CC2(C(=O)c3ccccc3)CN(C)CC(C(=O)c3ccccc3)(C1)C2 | -20.9%
7 | COc1ccc(NC(=O)CC2CCCCC2)cc1OC | -11.1%
8 | COc1ccccc1NC(=O)CN1CCN(Cc2ccccc2)CC1 | 3%
9 | C=CCn1c(SCC(=O)O)nnc1-c1cccc(Cl)c1 | 5.9%
10 | Cc1ccccc1Cn1ccc(NC(=O)c2cc3nc(-c4ccco4)cc(C(F)(F)F)n3n2)n1 | 53% (active)
11 | O=C(c1cc2ccccc2oc1=O)N1CCSC1c1ccco1 (configuration not stated) | 4.9%
12 | CCCCN(Cc1ccccc1)C(=O)C1CCCN(S(=O)(=O)c2cnc[nH]2)C1 (configuration not stated) | 6%
13 | Cc1ccc(C(=O)Nc2ncc(Cc3ccccc3)s2)o1 | 31.4%
14 | O=S(=O)(Nc1cccc2ncccc12)c1cccs1 | 45.6%
15 | COCCCNC(=O)c1c(N)n(/N=C/c2ccccn2)c2nc3ccccc3nc12 | 22%
16 | CCOC(=O)c1ccc(-n2[nH]c(-c3ccccc3)cc2=O)cc1 | 66.3% (active)
17 | CSc1nc(NCc2ccco2)c2c3c(sc2n1)CN(C)CC3 | -21.3%
18 | O=C(COC(=O)CCOc1ccccc1)Nc1ccc(Cl)cn1 | 0.1%
19 | COc1ccc(S(=O)(=O)C(C#N)c2nc3ccccc3nc2N2CCCCC2)cc1 (configuration not stated) | -10.2%
20 | Cc1csc(NC(=O)c2ccco2)n1 | -14.7%
21 | CN1CCN(CCCN2c3ccccc3Sc3ccc(Cl)cc32)CC1 | 75% (active)
22 | NC1=NC(c2ccccc2Cl)n2c(nc3ccccc32)N1 (configuration not stated) | 7%
23 | COC(=O)CC(=O)CSc1nc2c(cc1C#N)CCCCC2 | 10.3%
24 | CSc1ccc(C2C(C#N)=C(N)Oc3c2ccc(=O)c2c(C)oc(C)c32)cc1 (configuration not stated) | -8.9%
25 | O=C(NCc1cccnc1)c1cc(-c2ccco2)on1 | 1.9%

Row | Structure (SMILES) | cytotoxicity
26 | Cc1cc2n(n1)C(c1ccccc1)Nc1ccccc1-2 (configuration not stated) | -1.8%
27 | Cc1c(NC(=O)Nc2ccc(Cl)cc2)c(=O)n(-c2ccccc2)n1C | -19.8%
28 | Cc1c(-c2nc(N)nc(Nc3ccc(F)cc3)n2)oc2ccccc12 | 6.3%
29 | O=C(c1ccc2c(=O)n(-c3ccccc3)c(=O)[nH]c2c1)N1CCCCC1 | -2.4%
30 | Cc1ccc(C(N)=S)c(C)c1 | -27.6%
31 | Cc1nnc(SCC(=O)Nc2nc3c(s2)CC(C)CC3)s1 (configuration not stated) | 1%
32 | CCC(CC)C(=O)Nc1cc(NC(=O)C(CC)CC)cc(C(=O)O)c1 | -16.6%
33 | N=c1c(C(=O)NCc2ccccc2)cc2c(=O)n3ccccc3nc2n1Cc1ccco1 | 1.8%
34 | COC(=O)c1ccc2[nH]c(C)cc(=O)c2c1 | -15.1%
35 | COc1cc(C2=NOC(C(=O)NCc3ccco3)C2)cc(OC)c1OC (configuration not stated) | 32.6%
36 | Cc1ccc2nc(Nc3nc(=O)c4ccccc4n3C)nc(C)c2c1 | 13.7%
37 | CCn1c2ccccc2c2cc(/C=N/n3cnnc3)ccc21 | 10.8%
38 | COc1ccc(Cl)cc1S(=O)(=O)N1CCN(C)CC1 | -4.6%
39 | CC(=O)Oc1c(S(=O)(=O)c2ccccc2)c(C)nn1C(C)(C)C | 13.3%
40 | Cc1ccc(S(=O)(=O)N(CC(=O)O)Cc2ccccc2)cc1 | -7.6%
41 | C=Cn1ccnc1P(=S)(c1ccc2c(c1)c1ccccc1n2CC)c1nccn1C=C | 73.4% (active)
42 | COC(=O)c1ccc2c(=O)n(CCC3=CCCCC3)c(SCC(=O)N3CCCC3)nc2c1 | -13.9%
43 | Cc1cc(Cl)ccc1N=Cc1c(O)n(C)c(=O)n(C)c1=O | -4.4%
44 | COCCNc1ncnc2c1cnn2-c1ccc(Cl)cc1 | 4.6%
45 | O=C(Nc1ccc2nc(-c3ccc(Br)o3)[nH]c2c1)c1cccs1 | 53.5% (active)
46 | COc1ccc(S(=O)(=O)N2CCN(c3ncnc4c(-c5ccccc5)nsc34)CC2)cc1 | 5.6%
47 | CN(C)/C=c1\sc2c(C#N)cc(C(=O)c3ccc(Br)cc3)n2c1=O | -29.6%
48 | O=C(Nc1ccc2c(c1)OCO2)Oc1ccccc1 | -9.1%
49 | COc1ccccc1Cn1c(=O)c2ccccc2n2c(Sc3ncnc4sccc34)nnc12 | 38.5%
50 | Cc1nn(-c2ccccc2)c2c1C(c1ccco1)C(C#N)=C(N)O2 (configuration not stated) | 11.5%

Row | Structure (SMILES) | cytotoxicity
51 | COc1cccc(N2CCN(c3ncnc4c3[nH]c3ccc(F)cc34)CC2C)c1 (configuration not stated) | 114% (active)
52 | Cn1c(CSc2ccccc2)c(C#N)c2ccccc21 | -6.2%
53 | CCN1C(=O)C2(C(C#N)=C(N)Oc3c2c(C)nn3-c2ccccc2)c2ccccc21 (configuration not stated) | -16%
54 | CCn1c(=N)c(C(N)=O)cc2c(=O)n3cccc(C)c3nc21 | 3.5%
55 | CN(C)c1ccc(-c2nn3c(-c4ccc(Cl)cc4)nnc3s2)cc1 | -15.9%
56 | Cc1cc(-n2c(SCCC#N)nnc2-c2cccnc2)ccc1Cl | -25%
57 | COc1ccc(C(O)C(CN2CCOCC2)c2ccccc2)cc1F (configuration not stated) | -2.2%
58 | O=C(O)COc1ccc2nsnc2c1Cl | -25.1%
59 | O=C(c1ccc(F)cc1)C1CCN(CCn2c(=O)[nH]c3ccccc3c2=O)CC1 | 5.4%
60 | CCOC(=O)N1CCN(S(=O)(=O)c2cc(Cl)c(OC)cc2Cl)CC1 | -2.9%
61 | Cc1ccc2c(C)nc(Nc3nc(CSc4nnnn4-c4ccccc4)cc(=O)[nH]3)nc2c1 | 51% (active)
62 | CCOC(=O)C1CCN(C(=O)Nc2ccccc2Cl)CC1 | 4%
63 | C=CCn1c2ccccc2c2nnc(SCN3C(=O)c4ccccc4C3=O)nc21 | 21.1%
64 | COc1ccccc1N1CCN(C(=O)Nc2cccc(C)c2)CC1 | -2.6%
65 | COc1ccc(NS(=O)(=O)c2ccc(C)c(C(=O)O)c2)cc1 | 5%
66 | O=C(Nc1nc2c(s1)CCCC2)c1cc2n(n1)C(C(F)(F)F)CC(C1CC1)N2 (configuration not stated) | 45.6%
67 | O=C(O)CCCC(=O)Nc1ccccc1Br | 5.7%
68 | CSc1cccc(NC(=O)CSc2nc3ccccc3o2)c1 | -17.5%
69 | O=C1N(S(=O)(=O)c2ccccc2F)C(=O)C2(CCCC2)N1S(=O)(=O)c1ccccc1F | -2.1%
70 | COC(=O)c1ccccc1NC(=O)CSc1nnc(-c2cccc(NC(C)=O)c2)n1C | 6.2%
71 | COc1ccc(NC(=O)c2cc(-c3ccccc3OC)on2)cc1 | 54.3% (active)
72 | COc1ccccc1C1CC(=O)Nc2cc3c(cc21)OCCO3 (configuration not stated) | 54.4% (active)
73 | COc1cc(C(=O)Oc2c(CN3CCOCC3)cc(Cl)c3cccnc23)cc(OC)c1OC | 29%
74 | CCOC(=O)N1CCC(N(C(=O)Nc2ccccc2)C(C)CC)CC1 (configuration not stated) | -4.7%
75 | COc1ccccc1-n1c(SC)nc(O)cc1=O | 4.6%

Row | Structure (SMILES) | cytotoxicity
76 | CCOC(=O)N1CCN(C(=O)c2cc(-c3ccc(OCC)cc3)nc3ccccc23)CC1 | 57.6% (active)
77 | CC(=O)NC(C)C12CC3CC(CC(C(=O)O)(C3)C1)C2 (configuration not stated) | -6.6%
78 | Cc1ccc2[nH]c(=O)c(CN(CCc3ccccc3)Cc3nnnn3CC3CCCO3)cc2c1 (configuration not stated) | 9.4%
79 | COCCN1C(=O)C(=O)/C(=C(/O)c2ccc(OC(C)C)cc2)C1c1cccnc1 (configuration not stated) | -2.7%
80 | CSc1nc(N)nc(SCC(=O)C23CC4CC(CC(C4)C2)C3)c1C#N | 74% (active)
81 | CC(=Nc1ccccc1)Nc1ccccc1 | -13.5%
82 | CC(=O)Nc1ccc(S(=O)(=O)NCC(C)NS(=O)(=O)c2ccc(NC(C)=O)cc2)cc1 (configuration not stated) | -20%
83 | CCOc1ccc(C2N(c3ccc(OC)cc3)C(=O)C3CCCN32)cc1OC (configuration not stated) | 2.1%
84 | COC(=O)CSc1nnc(-c2ccccc2OC)o1 | -25.6%
85 | CN(CC(=O)Nc1ccc(C#N)cc1)Cc1ccc(Cl)cc1 | 6.1%
86 | CC(C)CCOCC1CC2(CC(C)(c3csc(N)n3)OC2=O)C(=O)O1 (configuration not stated) | -2.2%
87 | CC(C)COc1cccc(C(=O)Nc2ccc(S(=O)(=O)N3CCOCC3)cc2)c1 | 16.1%
88 | CN(c1ccccc1)S(=O)(=O)c1ccc(C(=O)Nc2nnc(-c3ccc(F)cc3)o2)cc1 | 58.9% (active)
89 | CCn1cc(C(=O)NCCCN(C)c2ccccc2)c(=O)c2cc(S(=O)(=O)N(C)C)ccc21 | 10.5%
90 | O=c1[nH]c(-c2ccc(Cl)cc2)nc2c1cnn2-c1ccccc1 | 3.6%
91 | Nc1c(C(=O)NC2CCCCC2)c2nc3ccccc3nc2n1/N=C/c1ccco1 | 5.1%
92 | COc1cc(-c2csc(C)n2)ccc1O | -29.1%
93 | CCn1c2ccccc2c2cc(NC(=O)CSc3nnc(-c4ccccc4OC)n3N)ccc21 | 57.2% (active)
94 | CCCCOc1ccc(C(=O)OC2CC(C)N(C)CC2C)cc1 (configuration not stated) | 61.9% (active)
95 | C/C(NCCN1CCOCC1)=C(\C#N)C(N)=O | -5.5%
96 | CC[C@]1(O)CC2CN(CCc3c([nH]c4ccccc34)[C@@](C(=O)OC)(c3cc4c(cc3OC)N(C=O)[C@H]3[C@@](O)(C(=O)OC)[C@H](OC(C)=O)[C@]5(CC)C=CCN6CC[C@]43[C@@H]65)C2)C1 (some centres not stated) | 66.3% (active)
97 | Cc1cc(=O)[nH]c(SCc2cc(=O)n3nc(C)sc3n2)n1 | 2.5%
